IL1B secr inh: qHTS for Inhibitors of Inflammasome Signaling: IL-1-beta AlphaLISA Primary Screen. THP-1 LPS/ATP IL-1B secretion, AlphaLISA, 16 h; stronger effect = lower value. activity change, % at 57.5 µM. 360,000 tested, 4.7% active; in the data active = activity change below about -50%; inconclusive = mostly about -30% to -49%
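Secreted IL-1B measured by AlphaLISA bead assay after 16 h compound exposure of THP-1 cells; compounds (final up to 57.5 uM) added 1 h before LPS (250 ng/mL) and ATP (1.25 mM) stimulation; lower signal means less secretion.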
TDP1 block: qHTS Assay for Inhibitors of Tyrosyl-DNA Phosphodiesterase (TDP1). 350,000 tested, 0.28% active. Tyrosyl-DNA phosphodiesterase 1 (Homo sapiens), Q9NUW8. recombinant TDP1, AlphaScreen DNA substrate cleavage. Potency, µM (top dose mostly 130 µM), inactives show top-dose activity change, negative = inhibition, hits mostly inhibitors; also: potency is read from the fitted curve at half-maximal effect; nearly all actives have a fitted effect of over 40% in size
Target sequence (Q9NUW8 whole entry, looked up): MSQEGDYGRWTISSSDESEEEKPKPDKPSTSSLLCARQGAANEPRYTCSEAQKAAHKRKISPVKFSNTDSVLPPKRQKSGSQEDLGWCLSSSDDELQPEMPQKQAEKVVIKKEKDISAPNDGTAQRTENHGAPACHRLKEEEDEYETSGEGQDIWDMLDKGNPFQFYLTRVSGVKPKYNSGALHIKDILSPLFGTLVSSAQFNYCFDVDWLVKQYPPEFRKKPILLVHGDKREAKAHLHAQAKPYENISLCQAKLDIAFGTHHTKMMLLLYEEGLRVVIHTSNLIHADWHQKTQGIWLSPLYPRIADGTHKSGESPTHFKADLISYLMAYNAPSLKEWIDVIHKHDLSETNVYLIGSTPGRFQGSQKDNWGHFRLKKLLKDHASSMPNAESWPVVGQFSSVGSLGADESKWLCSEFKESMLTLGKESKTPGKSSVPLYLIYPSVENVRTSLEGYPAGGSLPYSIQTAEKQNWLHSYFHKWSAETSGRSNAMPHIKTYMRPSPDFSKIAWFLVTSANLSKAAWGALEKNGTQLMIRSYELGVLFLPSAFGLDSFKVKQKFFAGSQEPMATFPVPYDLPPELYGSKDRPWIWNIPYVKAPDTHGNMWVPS
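Compounds were preincubated with Tdp1 (1 nM final) for 15 min at room temperature before substrate (15 nM final) started a 5 min reaction; beads (10 ug/ml final) were then added for 10 min before AlphaScreen detection.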
Giardia killer: Small Molecules that selectively kill Giardia lamblia: qHTS; AID 540267, 2011; activity change, % at 7.66 µM, hits read low; 340,000 tested, 0.15% active; Giardia lamblia trophozoite viability; in the data active = activity change below about -80%; inconclusive = between about -30% and that limit;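 also: parasites exposed to compound for two days anaerobically before the ATP read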
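Giardia trophozoites, 100 cells per well, were exposed to compounds for 48 hrs at 37 deg C under anaerobic conditions; viability was then read as ATP content by bioluminescence after 15-30 min at room temperature.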
DT40 TDP1 no CPT: qHTS for Inhibitors of human tyrosyl-DNA phosphodiesterase 1 (TDP1): qHTS in cells in absence of CPT; AID 686978, 2013; DT40 Tdp1-/- hTDP1 cells, no CPT, ATP luminescence, 48 h; Potency, µM (highest dose often 46.2 µM), without a hit: top-dose activity change, negative = growth inhibition, most hits filed as inhibitors; 420,000 tested, 15% active; also: potency is read from the fitted curve at half-maximal effect; nearly all actives have a fitted effect of over 55% in size
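Stably hTDP1-transfected Tdp1-null chicken DT40 cells were treated with library compounds minus camptothecin and grown for at least 48 hr at 37 °C, after which cellular ATP was quantified by luminescence.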
ELG1 repair inh: qHTS screen for small molecules that inhibit ELG1-dependent DNA repair in human embryonic kidney (HEK293T) cells expressing luciferase-tagged ELG1 | HEK293T ELG1-luciferase reporter, luminescence, 16 h; DNA damage induced by 5-fluorouridine | 330,000 tested, 2.3% active | Potency, µM (highest dose often 46.1 µM), inactives show at the highest dose activity change, negative = inhibition, actives largely listed as inhibitors; also: potency is read from the fitted curve at half-maximal effect; nearly all actives have a fitted effect of over 55% in size
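Quantitative HTS, concentration-response format. 2,000 cells/well co-treated with 5-fluorouridine and compound, 16 hr in 5% CO2 at 37 °C; ONE-Glo luminescence read after 30 min.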
TDP1 cell CPT: qHTS for Inhibitors of human tyrosyl-DNA phosphodiesterase 1 (TDP1): qHTS in cells in presence of CPT | 420,000 tested, 12% active | Potency, µM (highest dose often 46.2 µM), inactives show at the top dose activity change, negative = growth inhibition, hits mostly inhibitors | chicken DT40 Tdp1-/-;hTDP1 cells + 20 nM CPT, ATP luminescence, 48 h; also: potency is read from the fitted curve at half-maximal effect; nearly all actives have a fitted effect of over 55% in size
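Cell growth measured by CellTiter-Glo luminescence after a minimum 48 h, 37 C compound exposure with 20 nM CPT in Tdp1-knockout DT40 cells stably expressing hTDP1, seeded 400/well; qHTS titration format.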
An asterisk follows results filed as active; [ ] = remark or other dose. Sampled rows, rich in hits. Any-hit rate of the full collection: about 19%. Unless noted, calls follow the shape of the dose curve; as a rule, active = well fitted curve in the direction sought with a large enough effect; inconclusive = small, poorly fitted or top-dose-only effect, or another doubt; inactive = no such curve, though single readings can be large; an effect the other way counts as inactive or inconclusive. % is scaled to controls: 0 for no effect and ±100 for the full control effect.

CCn1cc(CN2CCC(n3nccc3NC(=O)c3cccc(F)c3)CC2)cn1 was read as IL1B secr inh 13.6, TDP1 block 3.0%, Giardia killer 2.1, DT40 TDP1 no CPT -5.6%, ELG1 repair inh 1.3% and TDP1 cell CPT 4.3%.
Screening O=C1CSC2(C(=O)N(Cc3cccc(C(F)(F)F)c3)c3ccccc32)N1c1ccc(F)c(F)c1 (centres undefined) returned TDP1 block 5.3%, DT40 TDP1 no CPT 16.4µM* and TDP1 cell CPT 20.6µM*.
COc1ccc(/C=C2\C(=O)NCC(=O)N2C)cc1 was read as IL1B secr inh -7.0, Giardia killer -26.8, DT40 TDP1 no CPT inconclusive, ELG1 repair inh -9.6% and TDP1 cell CPT inconclusive.
CCOc1ccc(NC(=O)c2nc(S(=O)(=O)Cc3ccccc3)ncc2Cl)cc1 was read as DT40 TDP1 no CPT 0.398µM* and TDP1 cell CPT 0.316µM*.
Screening CCN1C[C@@H]2[C@@H]3C(=O)N(Cc4ccccc4)C(=O)[C@@H]3[C@](Cc3ccccc3)(C1=O)N2C(=O)c1ccc(C(C)(C)C)cc1 returned IL1B secr inh -13.5, Giardia killer -22.5, DT40 TDP1 no CPT 18.4µM* and TDP1 cell CPT 16.4µM*.
CCOc1ccccc1NC(=S)NCc1cccn1C was read as IL1B secr inh 20.8, TDP1 block 4.6%, Giardia killer -9.9, DT40 TDP1 no CPT -7.0%, ELG1 repair inh -1.9% and TDP1 cell CPT -2.9%.
Screening O=C(CSc1nnc(Cc2csc(Nc3cccc(Cl)c3)n2)o1)N1CCc2ccccc21 returned IL1B secr inh inconclusive, TDP1 block -4.2%, Giardia killer 3.5, DT40 TDP1 no CPT 20.6µM*, ELG1 repair inh inconclusive and TDP1 cell CPT 18.4µM*.
COc1ccc2cc(S(=O)(=O)c3ccccc3F)c(=O)oc2c1 was read as TDP1 block 4.6%, DT40 TDP1 no CPT inconclusive and TDP1 cell CPT inconclusive.
CCOC(=O)c1cc2c(=O)n3ccccc3nc2n(CC2CCCO2)c1=NC(=O)c1ccc(F)cc1 (centres undefined) was read as TDP1 block 2.9%, DT40 TDP1 no CPT 4.0% and TDP1 cell CPT -16.9%.
`Cc1cc(C)cc(NC(=O)c2cc(CN3CCCC3)on2)c1` gave TDP1 block 5.8%, DT40 TDP1 no CPT -10.3% and TDP1 cell CPT 6.4%.
For COc1ccc2c(c1)c1c(c(=O)n(-c3ccccc3C)c(=O)n1Cc1cccc(C(F)(F)F)c1)n2C the results were TDP1 block 5.6%, DT40 TDP1 no CPT 3.66µM* and TDP1 cell CPT 3.66µM*.
`CCN1CCN(C(c2cccs2)C(C)NC(=S)Nc2cccc(C)c2C)CC1` (centres undefined) gave IL1B secr inh inconclusive, TDP1 block 5.6%, Giardia killer -5.3, DT40 TDP1 no CPT inconclusive, ELG1 repair inh 1.1% and TDP1 cell CPT inconclusive.
For O=C1/C(=C/Nc2cccc([N+](=O)[O-])c2)CCc2ccccc21 the results were IL1B secr inh -8.7, TDP1 block 6.9%, Giardia killer -10.7, DT40 TDP1 no CPT -27.7%, ELG1 repair inh inconclusive and TDP1 cell CPT -28.4%.
Cc1ccc(C(=O)CSc2nn3c(=O)c(C(C)(C)C)nnc3s2)cc1 was read as IL1B secr inh -28.0, TDP1 block 4.9%, Giardia killer 13.6, DT40 TDP1 no CPT 18.4µM*, ELG1 repair inh 5.6% and TDP1 cell CPT inconclusive.
Screening COc1ccc2nc(NC(=O)CSC3=NCCS3)sc2c1 returned IL1B secr inh -58.0*, TDP1 block 2.0%, Giardia killer -1.8, DT40 TDP1 no CPT inconclusive, ELG1 repair inh 14.5% and TDP1 cell CPT inconclusive.
CCOC(=O)Cc1cc(=O)n2[nH]c(C)c(-c3ccc(Cl)cc3)c2n1 was read as IL1B secr inh 50.7, TDP1 block 12.4%, Giardia killer 15.0, DT40 TDP1 no CPT 11.2µM*, ELG1 repair inh -17.0% and TDP1 cell CPT 16.4µM*.
COc1ccccc1C(c1c(N)n(C)c(=O)n(C)c1=O)C(C)[N+](=O)[O-] (centres undefined) was read as IL1B secr inh -8.6, TDP1 block -1.9%, Giardia killer 0.6, DT40 TDP1 no CPT inconclusive, ELG1 repair inh inconclusive and TDP1 cell CPT inconclusive.
Screening O=C(Nc1nnc2n1CCS2)c1ccccc1C(F)(F)F returned TDP1 block 3.3%, DT40 TDP1 no CPT -9.0% and TDP1 cell CPT -7.3%.
COc1ccccc1NS(=O)(=O)c1cc(NC(=O)c2cccs2)ccc1N1CCCCC1 was read as IL1B secr inh 6.8, TDP1 block 1.2%, Giardia killer -29.2, DT40 TDP1 no CPT 14.6µM*, ELG1 repair inh 5.3% and TDP1 cell CPT 16.4µM*.
`Cc1cccc(C(=O)NCC(=O)OCC(=O)c2ccc3ccccc3c2)c1` gave TDP1 block -0.2%, Giardia killer -0.6, DT40 TDP1 no CPT -13.2% and TDP1 cell CPT -9.5%.
Screening N#Cc1ccc2c(=O)n(-c3ccccc3)sc2c1 returned IL1B secr inh 23.5, DT40 TDP1 no CPT 2.59µM* and TDP1 cell CPT 3.26µM*.
`O=C(Nc1cccc(-c2nc3ccccc3[nH]2)c1)c1ccco1` gave IL1B secr inh 0.0, TDP1 block -1.9%, Giardia killer -2.7, DT40 TDP1 no CPT inconclusive, ELG1 repair inh inconclusive and TDP1 cell CPT inconclusive.
`COc1ccc(N(Cc2ccccc2)S(=O)(=O)c2cccc(C(=O)Nc3ccccn3)c2)cc1` gave IL1B secr inh -7.4, TDP1 block 0.6%, Giardia killer -2.1, DT40 TDP1 no CPT inconclusive, ELG1 repair inh -7.2% and TDP1 cell CPT inconclusive.

Screens (PubChem)
